The subject of experiment [1] is XIP peptide (Xip251-270) binding. Nature of the experiment: XIP fragment 251-270 binding compounds – biochemical, small-molecule microarray, fluorescence 635/667 nm, 0.1 µg/mL protein, primary screen (AID 1182). The note with it: fluorescent protein binding, 635 nm, higher = more signal, called active from +8 up or from −8 down.
Experiment [2] relates to XIP peptide (Xip251-270). Nature of the experiment: compounds binding XIP fragment 251-270 – biochemical, small-molecule microarray, fluorescence 635/667 nm, 0.5 µg/mL protein, primary screen (AID 1183). The note with it: fluorescence 635 nm, higher = more signal.
Experiment [3] in a line: blood-stage malaria parasite viability loss – strain 3D7, DAPI fluorescence, 100 nL, primary screen (AID 1184).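 Further: parasites grown inside human red blood cells in medium with human serum.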 The note with it: P. falciparum 3D7 growth, 3 d, higher = more signal.
In experiment [4] the target is Homeobox protein Hox-A13 (Mus musculus) (UniProt Q62424). Kind of experiment: disruptors of Hoxa13 oligonucleotide interaction – biochemical, fluorescence polarization, labeled oligonucleotide, primary screen (AID 1185). The note with it: Hoxa13:DNA binding, 15 min, higher = more signal, called active from +8 up or from −8 down. A general note: In fluorescence polarisation assays a small probe gives low polarisation when free and higher when bound to something large.

The source made the active and inactive calls.

Sequence of Homeobox protein Hox-A13 (Mus musculus) (Q62424 whole entry, looked up): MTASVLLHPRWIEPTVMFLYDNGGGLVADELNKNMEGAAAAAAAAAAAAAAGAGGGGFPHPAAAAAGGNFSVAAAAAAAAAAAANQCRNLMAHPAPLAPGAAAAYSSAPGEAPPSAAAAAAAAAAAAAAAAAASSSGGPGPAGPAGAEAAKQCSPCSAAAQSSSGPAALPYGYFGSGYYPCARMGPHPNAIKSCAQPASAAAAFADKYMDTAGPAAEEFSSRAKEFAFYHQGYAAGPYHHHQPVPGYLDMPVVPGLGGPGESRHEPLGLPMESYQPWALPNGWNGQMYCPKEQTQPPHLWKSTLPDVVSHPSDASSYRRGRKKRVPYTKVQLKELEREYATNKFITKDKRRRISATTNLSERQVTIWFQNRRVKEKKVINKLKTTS

For the compound `CSCC[C@@H]1NC(=O)CC=C[C@@H](C)COC(=O)[C@H](C)COC1=O`, the figures for the composite z-score in experiment [1] and in experiment [2] were 0.439 (inactive) and 0.8, respectively. Moreover, the z-score in experiment [3] was 0.461; in experiment [4], 0.0971 (inactive).

`C=C(C)C(=O)OC[C@H]1CN2[C@@H](CC[C@@H](C)[C@@H]2c2ccc(Br)cc2)C(=O)O1`: the composite z-score is 0.414 (inactive) in experiment [1] and -0.102 in experiment [2]. Also, the z-score is 1.05 in experiment [3] and -2.2 (inactive) in experiment [4].

As to `C#CCCCON=C1C[C@@H](O)[C@@H](O)[C@@H]2[C@@H]3C(=O)N([C@@H](C)c4ccccc4)C(=O)[C@@H]3CC[C@@H]12`, the composite z-score in experiment [1] was -0.406 (inactive); in experiment [2], -0.125. Besides, the z-score in experiment [3] is -0.913; in experiment [4] it was -2.28 (inactive).

On to `CCOC(=O)NN=C1C[C@@H](O)[C@@H](O)[C@@H]2[C@@H]3C(=O)N(CC)C(=O)[C@@H]3CC[C@H]12`, for which the composite z-score is 0.124 (inactive) in experiment [1] and -0.379 in experiment [2]. Further, the z-score is 0.613 in experiment [3] and 0.368 (inactive) in experiment [4].

As for `COC(=O)[C@H](Cc1ccccc1)NC(=O)[C@@H](C)CO`, the results for the composite z-score in experiment [1] and in experiment [2] were -0.285 (inactive) and -0.9, respectively. Moreover, the z-score is -1.23 in experiment [3] and 1.16 (inactive) in experiment [4].

`COc1ccc(O[C@H]2C=C[C@@H](c3ccccc3)O[C@@H]2CON=C(C)CCN2CCCc3nc(C)c(C)cc32)cc1`: the values for the composite z-score in experiment [1] and in experiment [2] were 0.301 (inactive) and 0.693, respectively. For the same compound, the figures for the z-score in experiment [3] and in experiment [4] were -1.96 and -4.5 (inactive), respectively.

Turning to `CON=C(C)CCN1CCc2nc(-c3ccccc3)c(-c3ccccc3)cc2C1`, the composite z-score in experiment [1] was 0.257 (inactive); in experiment [2] it was 0.41. The results for the z-score in experiment [3] and in experiment [4] were -1.38 and -2.53 (inactive), respectively.

For `CCCNC(=O)OC[C@H]1O[C@H](CCON=C[C@@H](NS(=O)(=O)c2ccc(C)cc2)[C@H](C)C=CCC(=O)OC)C=C[C@@H]1Oc1ccc(OC)cc1`, the composite z-score is -0.349 (inactive) in experiment [1] and -0.501 in experiment [2]. The z-score in experiment [3] is -0.862; in experiment [4], -4.48 (inactive).

Take `C[C@H]1CC[C@@H](C(=O)O)N[C@@H]1c1cccc(N2CCCC2=O)c1`: the composite z-score is 0.641 (inactive) in experiment [1] and -0.397 in experiment [2]. The z-score in experiment [3] was 0.752; in experiment [4] it was -0.0351 (inactive).

As for `COC(=O)[C@@H]1CC[C@H](C)[C@@H](c2ccc(C)cc2)N1C(=O)c1ccc(C=NO[C@@H](C)c2cc(-c3c(C)cc(C)cc3C)no2)cc1`, the composite z-score in experiment [1] is -0.274 (inactive); in experiment [2], 0.511. The z-score was -0.225 in experiment [3] and 0.492 (inactive) in experiment [4].

With `CCOC(=O)[C@H](Cc1ccccc1)NC(=O)CCC1CC(OC(=O)NCc2cccc3ccccc23)CC2(CCCC(COC(=O)NCC3CCCCC3)O2)O1` (some centres not stated), the composite z-score is 1.98 (inactive) in experiment [1] and 0.357 in experiment [2]. For the same compound, the z-score was -1.69 in experiment [3] and -3.1 (inactive) in experiment [4].

As to `CCc1cc2c(nc1CC)CCN(CCC(C)=NOC(C)CN1CCCCc3nc(C)c(C)cc31)C2` (configuration not stated), the composite z-score was 0.531 (inactive) in experiment [1] and 0.61 in experiment [2]. Further, the z-score is -1.86 in experiment [3] and -7.64 (inactive) in experiment [4].

For `CCOC(=O)[C@H](CC(C)C)NC(=O)CCC1CC(OC(=O)NCCc2ccc(F)cc2)CC2(CCCC(COC(=O)NCCOC)O2)O1` (some centres not stated), the composite z-score in experiment [1] is 0.0029 (inactive); in experiment [2] it was 0.39. In addition, the z-score was -1.9 in experiment [3] and -6.12 (inactive) in experiment [4].

`CC[C@@H](c1ccccc1)n1c(=O)n2n(c1=O)[C@H]1[C@H](O)[C@@H]3O[C@@H]3C(=NOCc3ccccc3)[C@H]1CC2`: the composite z-score in experiment [1] was 0.265 (inactive); in experiment [2] it was 0.539. For the same compound, the z-score in experiment [3] is -1.81; in experiment [4], -4.2 (inactive).

With `CCN1C(=O)[C@H]2[C@H]3[C@H](O)[C@H](O)CC(=NNC(=O)OCc4ccccc4)[C@@H]3CC[C@H]2C1=O`, the composite z-score in experiment [1] is -0.425 (inactive); in experiment [2], -0.0369. The z-score in experiment [3] was 1.14; in experiment [4], -0.144 (inactive).

For `CCN(CC)CC(O)CN1CCCCc2nc(C)c(C)cc21` (configuration not stated), the composite z-score in experiment [1] was -0.344 (inactive); in experiment [2] it was -0.136. Besides, the z-score in experiment [3] is 0.694; in experiment [4], -1.17 (inactive).

`COC(=O)[C@H](C)NC(=O)CCC1CC(OC(=O)NCCc2ccc(F)cc2)CC2(CCCC(COC(=O)NCC3CCCCC3)O2)O1` (some centres not stated): the composite z-score was -0.0255 (inactive) in experiment [1] and 0.526 in experiment [2]. Besides, the z-score is -2.07 in experiment [3] and -2.56 (inactive) in experiment [4].

For `CCOC(=O)[C@H](Cc1ccccc1)NC(=O)CCC1CC(OC(=O)NCc2cccc3ccccc23)CC2(CCCC(COC(=O)NCc3ccc4c(c3)OCO4)O2)O1` (some centres not stated), the composite z-score is -0.322 (inactive) in experiment [1] and 0.818 in experiment [2]. The z-score in experiment [3] is 0.721; in experiment [4], -3.19 (inactive).

As for `COc1ccc(OC[C@@H](CO)OC)cc1`, the figures for the composite z-score in experiment [1] and in experiment [2] were 0.617 (inactive) and -0.317, respectively. The z-score in experiment [3] was 1.62; in experiment [4] it was -0.0261 (inactive).

As for `CC=CC1=C(CO)[C@H](O)[C@H]2O[C@H]2[C@@H]1O`, the composite z-score in experiment [1] was 0.353 (inactive); in experiment [2], 0.374. Further, the z-score was 0.0425 in experiment [3] and -0.101 (inactive) in experiment [4].

In the case of `C[C@@H]1CC[C@@H](C(=O)O)N[C@H]1c1cccc(N2CCOCC2)c1`, the composite z-score is -0.315 (inactive) in experiment [1] and -0.135 in experiment [2]. The z-score was 0.818 in experiment [3] and 0.167 (inactive) in experiment [4].

Regarding `O=C1C=C[C@@H](O)[C@@H]2[C@@H]3C(=O)N(c4cccc(Oc5ccccc5)c4)C(=O)[C@@H]3CC[C@@H]12`, the composite z-score is -0.0205 (inactive) in experiment [1] and 0.528 in experiment [2]. Besides, the z-score in experiment [3] was -1.46; in experiment [4], -0.827 (inactive).

In the case of `O=C1CCCC=C1C(O)C1CCCCC1` (configuration not stated), the composite z-score is -0.459 (inactive) in experiment [1] and -0.11 in experiment [2]. The z-score is 0.247 in experiment [3] and -0.0768 (inactive) in experiment [4].
